Source: PubChem (several laboratories)
CYP2C9 act: activators of human CYP2C9. P11712. recombinant CYP2C9, luciferin-H conversion, luminescence; stronger effect = higher value; factor 1 = untreated enzyme, 0 = blocked. activation factor at 5 µM. 96,000 tested, 1.4% active. AID 1024;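 active = activation factor of 2 or more for CYP2C9 at a 5 µM dose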;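 note: 0 = sulfaphenazole-blocked wells and 1 = vehicle-only wells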
CYP2C9 inhib: human CYP2C9 inhibition; CYP2C9 Supersomes, luciferin-H conversion, luminescence; 96,000 tested, 20% active; inhibition, % at 5 µM; P11712; AID 777;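 active = blocking of liver enzyme CYP2C9 beyond about 50% at 5 µM, limit read from the data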
Measles CPE: protection of cells from measles virus. Measles virus-infected cells, CPE protection, absorbance. protection (pct of control), % at 4 µM. 140,000 tested, 1.5% active; in the data active = protection mostly above about 24%, no sharp cut-off; inactive = mostly below about 26%
CYP2C19 inhib: human CYP2C19 inhibition. P33261. CYP2C19 Supersomes, luciferin-H EGE luminescence, 30 min. inhibition, % at 5 µM. 96,000 tested, 21% active. AID 778;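 active = CYP2C19 inhibition above a set limit at 5 µM in the primary screen, cut at about 50% in these data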;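 note: plate controls were negative control wells for no effect and 2.5 mM tranylcypromine positive control for full effect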
Target sequence (P33261 whole entry, looked up): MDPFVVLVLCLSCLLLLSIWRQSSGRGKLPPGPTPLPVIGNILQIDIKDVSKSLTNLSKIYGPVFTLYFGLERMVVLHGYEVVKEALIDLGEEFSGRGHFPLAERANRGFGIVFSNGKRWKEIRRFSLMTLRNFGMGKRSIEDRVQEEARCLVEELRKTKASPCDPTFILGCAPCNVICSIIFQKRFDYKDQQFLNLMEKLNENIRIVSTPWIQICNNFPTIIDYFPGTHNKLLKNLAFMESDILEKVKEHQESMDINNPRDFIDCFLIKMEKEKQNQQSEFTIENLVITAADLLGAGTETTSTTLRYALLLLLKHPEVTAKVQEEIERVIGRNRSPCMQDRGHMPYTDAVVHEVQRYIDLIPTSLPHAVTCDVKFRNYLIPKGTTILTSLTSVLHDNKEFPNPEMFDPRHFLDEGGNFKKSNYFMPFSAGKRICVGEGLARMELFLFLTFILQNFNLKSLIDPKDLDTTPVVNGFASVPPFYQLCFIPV
CYP2C19 act: increases human CYP2C19 enzyme activity; P33261; recombinant CYP2C19, luciferin-H EGE luminescence; stronger effect = higher value; 0 = fully inhibited enzyme, 1 = untreated enzyme; activation factor at 5 µM; 96,000 tested, under 10 active; AID 1025;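 active = activation factor of at least 2 at 5 µM in the primary screen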;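 note: 0 = wells with 2.5 mM tranylcypromine and 1 = vehicle-only wells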
* = called active by the depositor; . = no result shown. A selection: hits, their analogues and other compounds. The true share with any hit is near 22%.

SMILES	CYP2C9 act	CYP2C9 inhib	Measles CPE	CYP2C19 inhib	CYP2C19 act
O=C(NCc1ccccc1)c1ccc(N2C(=O)C3CCCCC3C2=O)cc1 (configuration not stated)	.	.	15.6	.	.
COc1ccc(C)cc1NC(=O)c1nnn(CCc2ccccc2)c1N	1.2	-23.1	6.7	8.1	0.9
CC(=O)/C(C#N)=C1\NC(=O)C(Cc2ccccc2Cl)S1 (configuration not stated)	.	.	37.6*	.	.
O=C(C(c1ccccc1)c1ccccc1)N1CCN(Cc2ccccn2)CC1	0.9	8.8	11.7	3.5	1
COc1cccc(N2CCN(Cc3nc(N)nc(N4CCCc5ccccc54)n3)CC2)c1	0.8	16.4	15.9	19.6	0.8
CC(C)OC(=O)C(C#N)c1nc2ccccc2nc1N1CCCC1 (configuration not stated)	.	.	7.0	.	.
COc1ccccc1C1(CC(=O)Nc2nccs2)CCOC(C(C)C)C1 (configuration not stated)	0.3	67.3*	4.1	91.8*	0.1
COc1cc(/C=C/C(=O)O)cc(S(=O)(=O)NCCCO)c1OC	0.9	9.6	4.5	-2.6	1
c1ccc(Cn2ncc3c(NCc4ccco4)ncnc32)cc1	1.1	-6.4	1.3	19.3	0.8
CC(=O)N1CCc2cc(S(=O)(=O)NC(C(=O)Nc3nc(C)cs3)C(C)C)ccc21 (configuration not stated)	1	1.5	11.6	1.6	1
COc1ccc(S(=O)(=O)N(C)CC(=O)N2CCC(C)CC2)cc1Cl	2.5*	-154.9	1.9	6.7	0.9
O=C(CSc1nnc(-c2ccncc2)n1Cc1ccco1)N1c2ccccc2Sc2ccc(Cl)cc21	.	.	3.0	.	.
CCc1[nH]nc2c1C(c1ccncc1)C(C#N)=C(N)O2 (configuration not stated)	0.3	69.2*	16.0	59.1*	0.4
COC(=O)c1coc(-c2ccc(C)cc2)c1C(=O)OC	0.4	59.4*	6.7	78.9*	0.2
Cc1ccc2c(c1)c1nnc(SCC(=O)N3CCN(c4ccc(F)cc4)CC3)nc1n2CC(=O)O	.	.	2.0	.	.
CC1CC(=O)C2=C(C1)Nc1ccccc1N(C(=O)COc1ccccc1)C2c1ccco1 (configuration not stated)	0.5	48.0	7.0	56.3*	0.4
CCC(C)COC(=O)C(C#N)c1nc2ccccc2nc1N1CCCCC1 (configuration not stated)	0.3	66.5*	3.6	49.6	0.5
Cc1cc2c(c(=O)n1Cc1cccnc1)C(c1cccs1)C(C#N)=C(N)O2 (configuration not stated)	0.7	30.7	24.1	15.9	0.8
Cc1ccc(N(CC(=O)Nc2c(C)n(C)n(-c3ccccc3)c2=O)S(C)(=O)=O)cc1C	.	.	4.3	.	.
CSc1ccccc1C(=O)Nc1cccc(N(C)S(C)(=O)=O)c1	0.7	33.8	15.8	27.3	0.7
c1ccc2[nH]c(SCc3cscn3)nc2c1	0.8	22.9	8.2	91.0*	0.1
O=C(c1ccccc1F)N1CCN(Cc2ccccc2F)CC1	0.4	59.2*	0.7	95.9*	0
CC(NC(=O)COC(=O)/C=C/c1ccc([N+](=O)[O-])cc1)c1ccccc1 (configuration not stated)	.	.	4.1	.	.
C=CCNC(=O)/C(C#N)=C/c1c(C)nn(-c2ccccc2)c1Cl	.	.	1.8	.	.
CC1CCN(CCCOc2ccc(OCc3ccccc3)cc2)CC1	0.9	9.8	19.6	20.4	0.8
SMILES	CYP2C9 act	CYP2C9 inhib	Measles CPE	CYP2C19 inhib	CYP2C19 act
CCOC(=O)N=S(=O)(Oc1ccc([N+](=O)[O-])cc1)c1ccc(Cl)cc1 (configuration not stated)	.	.	29.7	.	.
COC(=O)c1oc2ccc(Br)cc2c1NC(=O)CCCN1C(=O)c2ccccc2C1=O	0.4	64.5*	11.5	42.7	0.6
Cc1c(Cl)cccc1N(CC(=O)N1CCCCCC1)S(C)(=O)=O	1.1	-8.2	33.5	38.4	0.6
CCOc1ccc(N(CC(=O)NCc2cccc(OC)c2)S(=O)(=O)c2c(C)noc2C)cc1	0.8	20.7	18.1	59.6*	0.4
CCN(CC(=O)Nc1ccccc1C(=O)OC)S(=O)(=O)c1ccccc1	0.8	24.3	10.8	80.5*	0.2
CC1(C)OC(=O)N(c2ccccc2)C12C=Cc1cc(Br)ccc1O2 (configuration not stated)	0.2	85.0*	10.4	82.8*	0.2
CC(C)CNS(=O)(=O)c1ccc(CCC(=O)N2CCN(Cc3ccc4c(c3)OCO4)CC2)cc1	.	.	3.7	.	.
Cn1cc(S(=O)(=O)CC(=O)N2CCCc3ccccc32)c2ccccc21	1.9	-88.4	9.0	83.5*	0.2
N#Cc1cccc(NC(=O)NCCc2c[nH]c3ccccc23)c1	.	.	21.6	.	.
O=C1C2CC=CCC2C(=O)N1c1n[nH]c(-c2ccccc2)n1 (configuration not stated)	0.1	92.5*	19.1	79.6*	0.2
CC1(c2ccc(Cl)c(Cl)c2)NC(=S)N2C1NC(=S)N2c1ccccc1 (configuration not stated)	0.6	36.9	14.5	78.3*	0.2
CCOC(=O)c1cc(-c2ccc(C)cc2)n(CCC(=O)NCCCOC)c1C	0	100.0*	10.4	93.0*	0.1
C[C@@]1([C@@H](NC(=O)c2cccs2)c2ccc(-c3ccccc3)cc2)C[C@H]1C1CCCCC1	.	.	27.4	.	.
O=Nc1c(O)n(Cc2cccc(Cl)c2)c2ccccc12	0.3	74.3*	9.4	55.9*	0.4
CCn1c(-c2ccsc2)nc2c1c(=O)[nH]c(=O)n2Cc1ccccc1	0.8	21.7	2.0	51.5*	0.5
Cc1ccc(-n2nnnc2SC(C)C(N)=O)c(C)c1 (configuration not stated)	1.2	-19.2	15.8	15.5	0.8
COCCn1c(SCC(=O)OCc2ccccc2)nc2c1c(=O)[nH]c(=O)n2C	1	-3.4	.	-8.9	1.1
O=S(=O)(NC1c2cccc3cccc(c23)C1N1CCN(CCO)CC1)c1ccccc1 (configuration not stated)	0.8	24.4	7.2	37.8	0.6
CCCn1c(CN2CCN(C(=O)c3ccco3)CC2)nc2c1c(=O)n(C)c(=O)n2C	0.9	5.5	0.6	-10.3	1.1
Cc1ccc(-n2c3c(c(=O)[nH]c2=S)C(C(F)(F)F)(C(F)(F)F)NC(=O)N3)cc1	0.5	54.1*	5.9	-6.5	1.1
CN1CCN(/N=C/c2nc(-c3cccc([N+](=O)[O-])c3)n3ccccc23)CC1	.	.	1.4	.	.
COc1ccc(OC)c2[nH]c(=O)c(CCNC(=O)CC(C)C)cc12	2.5*	-153.7	20.3	32.1	0.7
CCOC(=O)C(=Cc1ccc(OCc2ccc([N+](=O)[O-])cc2)c(OC)c1)C(=O)OCC	0.5	53.1*	3.3	-1.6	1
CCOCc1nnc(NC(C)=O)s1	0.9	6.5	6.0	0.3	1
CCOC(=O)C1C(=O)CC(O)(c2ccccc2)CC1c1ccccc1 (configuration not stated)	0.2	82.0*	4.6	73.1*	0.3
SMILES	CYP2C9 act	CYP2C9 inhib	Measles CPE	CYP2C19 inhib	CYP2C19 act
N#Cc1nc(COc2ccccc2F)oc1N1CCCCCC1	0.6	44.8	5.7	33.4	0.7
O=C(COC(=O)CCC(=O)c1cccs1)Nc1ccc(S(=O)(=O)N2CCOCC2)cc1	0.1	88.6*	4.1	21.4	0.8
CCc1nc(SCc2cc(Cl)ccc2OC)n[nH]1	0.5	52.5*	10.4	94.5*	0.1
COc1cc(C(=O)Nc2ccc(NC(=O)c3ccco3)nc2)cc(OC)c1OC	0.8	19.8	7.1	9.7	0.9
O=C(Nn1cnnc1)C(Sc1ccccc1)c1ccccc1 (configuration not stated)	0.3	74.2*	26.5	61.0*	0.4
CC(/C=C1\SC(=S)N(CC(=O)N2CCN(c3ccccc3)CC2)C1=O)=C\c1ccccc1	.	.	10.6	.	.
